Source: PubChem
Shown are actives, neighbours in structure and some others; about 6.6% of the full set was active somewhere.
MCF10A rereplic: DNA re-replication induction in MCF 10a cells. MCF 10A DNA re-replication, Hoechst nuclear intensity, 48 h. Potency, µM (titrated, usually from 46.1 µM), for the others: at the top dose activity, positive = re-replication, usual class: activators. 350,000 tested, 2.9% active. AID 624296; further: % of control where 0% means no effect; nearly all actives have a fitted effect of over 50% in size
KB-V1 cytotox: kills drug-selected multidrug resistant KB-V1 cells; Potency, µM (top dose mostly 46.1 µM), usual class: cytotoxic; AID 1347076; KB-V1 MDR cells viability, CellTiter-Glo, 72 h; 400,000 tested, 3.4% active; further: on the % scale 0 is the no-effect control and ±100 the full control effect; nearly all actives have a fitted effect of over 60% in size
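Compound-treated KB-V1 multidrug-resistant cells, 72 h, 37 degrees C; viability by CellTiter-Glo. Fitted qHTS curves give the values.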
KB-3-1 tox: kills parental KB-3-1 adenocarcinoma cells. KB-3-1 viability, CellTiter-Glo ATP luminescence, 72 h. Potency, µM (series often up to 46.1 µM), hits mostly cytotoxic. 400,000 tested, 1.4% active. AID 1347075; further: on the % scale 0 is the no-effect control and ±100 the full control effect; nearly all actives have a fitted effect of over 60% in size
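Cells are dispensed, compounds pinned in, plates held at 37 °C for 72 h, then CellTiter-Glo is added and luminescence read after 10 minutes. Cell line: parental KB-3-1 in phenol-red-free DMEM, 10% FBS.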
RGS4 inh: blocks human RGS4-accelerated GTP hydrolysis. P49798. Transcreener GDP fluorescence polarization, RGS4-accelerated GTP hydrolysis. Potency, µM (series often up to 114 µM), for the others: at the highest dose activity change, negative = inhibition, hits mostly inhibitors. 390,000 tested, 0.039% active. AID 504845; further: on the % scale 0 is the no-effect control and ±100 the full control effect; nearly all actives have a fitted effect of over 75% in size
Target sequence (P49798 whole entry, looked up): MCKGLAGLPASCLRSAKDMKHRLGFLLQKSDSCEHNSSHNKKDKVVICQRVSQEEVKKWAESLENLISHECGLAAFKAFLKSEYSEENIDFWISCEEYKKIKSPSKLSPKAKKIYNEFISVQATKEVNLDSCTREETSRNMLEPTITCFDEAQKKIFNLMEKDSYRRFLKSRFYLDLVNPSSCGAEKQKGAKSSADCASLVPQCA
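MLSMR compounds (23 nl, pin-transferred) preincubated 10 min at room temperature with a 500nM (2x) first reagent, then RGS4 at 900nM (2x) plus Transcreener GDP mix added; fluorescence polarization (620/688 nm) read before and after 90 min at 30 °C.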
PTAP TSG101 blk: blocks PTAP/TSG101 interaction to inhibit HIV-1 budding | Potency, µM (highest dose often 115 µM), without a hit: at the top dose activity change, negative = inhibition, actives largely listed as inhibitors | Fluorescence polarization, FITC-PTAP peptide / Tsg101 binding | Q99816 | 340,000 tested, under 10 active | AID 493005; active means well fitted inhibition curve with a large enough effect in the main read-out, with a control signal flat, not every such curve was filed as active; inconclusive means small, poorly fitted or top-dose-only effect, or effect the other way, or a change in a side signal; inactive means no such curve, though single readings can be large or run the other way; further: % of control where 0% means no effect
Target sequence (Q99816 whole entry, looked up): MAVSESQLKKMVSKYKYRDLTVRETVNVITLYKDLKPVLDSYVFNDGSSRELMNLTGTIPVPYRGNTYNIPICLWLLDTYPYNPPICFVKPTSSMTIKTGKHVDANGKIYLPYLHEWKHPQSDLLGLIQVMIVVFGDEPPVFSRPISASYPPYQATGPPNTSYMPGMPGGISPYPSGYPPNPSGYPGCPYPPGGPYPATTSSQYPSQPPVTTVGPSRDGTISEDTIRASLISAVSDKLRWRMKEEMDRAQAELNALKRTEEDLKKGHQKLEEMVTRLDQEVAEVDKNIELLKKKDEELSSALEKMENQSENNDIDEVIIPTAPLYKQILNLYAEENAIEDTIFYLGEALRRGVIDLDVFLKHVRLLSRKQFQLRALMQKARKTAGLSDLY
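Steps: Tsg101 binding domain dispensed (10 uM final), compounds pinned in DMSO, FITC-labeled PTAP-motif peptide added (50 nM final); after 20 min binding at room temperature, polarization measured.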
SW480 rereplic: inducers of DNA re-replication in SW480 colon cancer cells. 340,000 tested, 1.8% active. AID 624297. SW480 DNA re-replication, Hoechst DNA content imaging, 48 h. Potency, µM (highest dose often 46.1 µM), without a hit: at the top dose re-replication activation, hits mostly activators; further: % of control where 0% means no effect; nearly all actives have a fitted effect of over 55% in size
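Compounds, transferred as 23 nL by pin tool, were incubated with cells for 48 hr; DNA content per nucleus was then quantified by Hoechst staining and fluorescence plate imaging.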
An asterisk follows results filed as active; i = inactive; ? = inconclusive; · = no result shown; ! = not confirmed by another sample; [ ] = dose if it differs, or a comment. Unless noted, the call rests on the fitted dose curve; in most records, active means well fitted curve in the direction sought with a large enough effect; inconclusive means small, poorly fitted or top-dose-only effect, or another doubt; inactive means no such curve, though single readings can be large; an effect the other way counts as inactive or inconclusive. Potency means the concentration at half of the fitted maximal effect.

SMILES	MCF10A rereplic	KB-V1 cytotox	KB-3-1 tox	RGS4 inh	PTAP TSG101 blk	SW480 rereplic
Cc1ccc(C(=O)N2CCC(c3c[nH]c4ccccc34)(c3c[nH]c4ccccc34)CC2)cc1	·	i	i	-12%	·	·
CC(O/N=C/c1ccccc1OC(F)F)C(=O)Nc1cccc(S(=O)(=O)N2CCOCC2)c1 (configuration not stated)	-28%	13µM*	i	-24%	0%	-54%
Cc1[nH]c2ccccc2c1C(=O)C(C)OC(=O)c1ccc([N+](=O)[O-])o1 (configuration not stated)	23µM*	?	?	7%	0%	?
CN1CCN(c2ccc(Nc3c4ccccc4nc4ccccc34)cc2)CC1	·	23µM*	15µM*	·	·	·
COC(=O)C1=CN(c2ccc(OC)cc2OC)C(N)=C(C#N)C1c1cccc([N+](=O)[O-])c1 (configuration not stated)	·	2.3µM*	2.1µM*	·	·	·
Oc1ccccc1Nc1nc(NCC2CCCO2)c2ccccc2n1 (configuration not stated)	?	16µM*	?	-40%	-4%	0%
O=C(CN1C(=O)C2(OCCO2)c2ccccc21)c1ccc(Cl)cc1	13%	21µM*	i	-9%	-9%	0%
Cc1nnc(-c2cccc(Br)c2)c2cn(-c3cccc(Br)c3)nc12	?	9.2µM*	?	?	0%	-5%
CCN(C(=O)CN(C)S(=O)(=O)c1ccc2c(c1)c(=O)n(C)c(=O)n2C)c1ccc(OC)cc1	·	i	i	1%	·	·
COc1ccc(N2CCN(C(=O)c3cnn(-c4ccc(OC)cc4)c3C3CCN(C(=O)OC(C)(C)C)CC3)CC2)cc1	·	?	i	-7%	·	·
CCOC(=O)C1(Cc2ccccc2)CCN(Cc2ccc(C3CCCCO3)s2)CC1 (configuration not stated)	16µM*	?	i	26%	-4%	12%
O=S(=O)(c1ccc2c(c1)OCO2)N1CCN(c2nc(-c3cccs3)nc3ccccc23)CC1	·	·	·	-2%	·	·
COc1ccccc1N1CCN(S(=O)(=O)CCNC(=O)c2cc(OC)c(OC)c(OC)c2)CC1	?	i	6.5µM*	8%	-1%	?
COc1cc(/C=N/Nc2nc3ccccc3[nH]2)ccc1O	10%	18µM*	i	-6%	-7%	1%
Cc1cc(C)cc(NC(=O)CSc2nc3c([nH]c4ccccc43)c(=O)n2-c2ccc(F)cc2)c1	·	?	i	-33%	·	·
O/N=C(/CBr)c1ccc2ccccc2c1	·	i	i	·	·	·
COc1ccc(Cn2c(/C=C/c3ccccc3)nc3ccccc32)cc1	?	13µM*	?	-10%	0%	?
Oc1cccc(Nc2nc(N3CCOCC3)nc(N3CCOCC3)n2)c1	23µM*	i	?	-3%	0%	?
O=S(=O)(Nc1ccc2c(c1)OCCO2)c1ccc(F)cc1	-3%	i	i	4%	-2%	-9%
CSc1ncnc2c1cnn2-c1ccc(C)cc1C	0%	i	i	-15%	2%	-1%
COc1ccc2c(C)cc(SCC(=O)Nc3ncc(Cl)cc3Cl)nc2c1	22%	18µM*	i	11%	0%	-1%
COc1ccccc1CNC(=O)Cn1c(=O)oc2cc(S(=O)(=O)N3CCC(C)CC3)ccc21	·	i	18µM*	27%	·	·
Cc1cccc(NC2=CC(c3cccc(Br)c3)N(c3cccc(C)c3)C2=O)c1 (configuration not stated)	·	i	i	-28%	·	·
CCCCNC(=O)c1ccc(Cn2c(=S)[nH]c3c([nH]c4ccc(OC)cc43)c2=O)cc1	16µM*	i	?	-9%	-4%	?
COc1ccccc1N1CCN(/N=C/c2cc(OC)c(OC)c(OC)c2)CC1	-74%	15µM*	i	2%	-3%	-81%
SMILES	MCF10A rereplic	KB-V1 cytotox	KB-3-1 tox	RGS4 inh	PTAP TSG101 blk	SW480 rereplic
CCCN1Cc2cccc(C(=O)Nc3cccc(C(=O)OCC)c3)c2C1=O	·	i	i	-10%	·	·
CSc1ccc(/C=C/c2ccnc3ccccc23)cc1	·	i	?	·	·	·
CSc1nsc(/C=C/Nc2ccc(C)c(C)c2)c1C#N	1.2µM*	i	i	-2%	5%	18µM*
Cc1cccc(-c2noc(-c3cccnc3NCc3ccco3)n2)c1	·	i	i	27%	·	·
COc1cc(-c2noc(C)c2/C=C/c2ccc(N)cc2)cc(OC)c1OC	?	0.58µM*!	0.26µM*!	-33%	-1%	?
CCN(CC)S(=O)(=O)c1cc([N+](=O)[O-])ccc1NNC(=O)Nc1ccc(F)cc1	23µM*	i	?	-5%	-3%	-1%
O=C(Nc1ccc(Cl)cc1)C1CCN(c2nc3ccccc3n3cccc23)CC1	·	·	·	-4%	·	·
S=C(NN=Cc1ccccn1)N(Cc1ccccn1)Cc1ccccn1	13µM*	?	6.5µM*	-26%	-2%	5.8µM*
CC(C)CCNC(=S)Nc1ccc(Br)cc1	?	18µM*	?	-21%	-1%	33%
O=C(N/N=C/c1ccc(N2CCOCC2)c([N+](=O)[O-])c1)c1ccc(F)cc1	13%	i	i	-5%[56.9 µM]	-9%	1%
COc1cc(/C=N/N2C(=O)C3C4c5ccccc5C(c5ccccc54)C3C2=O)ccc1O (configuration not stated)	0%	10µM*	i	6%	-5%	-2%
O=C(OCc1cc(=O)n2nc(-c3cccs3)sc2n1)c1ccc(F)cc1	·	i	i	-11%	·	·
CS(=O)(=O)N(Cc1ccccc1)c1ccc(C(=O)Nc2ccc(Cl)cc2)cc1	·	?	?	6%	·	·
COc1cc(OC)c(OC)cc1/C=C/c1ccc2ccccc2[n+]1C	·	i	13µM*	·	·	·
COc1cnc(-c2ccccn2)nc1Sc1ccccc1Cl	?	i	?	10%	-5%	13µM*
COc1ccc(-c2c(C)nn3c(N)c(C#N)cnc23)cc1OC	-1%	9.2µM*	i	-50%	-6%	-5%
